# ± gives the standard deviation of the averaged measurements. In all, about 1,900 compounds were measured (“CD40L-induced NF-kB luciferase activity, plate-corrected, relative to DMSO (0) and IKK inhibitor VII (-100) controls”: median about 0.032, lowest 2% from about -26 on). This excerpt belongs to a sample that is enriched for the lowest values.
# System: BL2-NFkB-Luc
# Assay: CD40L-induced NF-kB luciferase activity, plate-corrected, relative to DMSO (0) and IKK inhibitor VII (-100) controls (% normalized activity); higher = more NF-kB reporter activity (less inhibition)
# Settings: 9.4 µM; stimulus: tCD40L 64 ng/ml; 4.5 h
# Experimental: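 BL2 B cells with a stable NF-kB response-element luciferase reporter (BL2-NFkB-Luc), 384-well. Cells were pre-incubated with compound at 9.4 uM for 1 h at 37 C, then stimulated with 64 ng/ml trimerized CD40L for 4.5 h; luciferase was read with Steady-Glo. Signal was normalised per plate in Genedata (median DMSO neutral control = 0, median IKK inhibitor VII at 50 uM = -100) with Assay Median plate-pattern correction; duplicate plates.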
row,Compound,CD40L-induced NF-kB luciferase activity
1,CC(C)C[C@H](NC(=O)[C@@H]1CCCN1C(=O)[C@@H](N)Cc1ccc(O)cc1)C(=O)NCC(N)=O,-28.7 ± 4.1
2,CN1[C@@H]2CC[C@H]1CC(OC(=O)C1C=Nc3ccccc31)C2 (stereo partly drawn),-2.21 ± 6.7
3,CCC1(c2ccccc2)C(=O)N(COC)C(=O)N(COC)C1=O,-30.1 ± 1.2
4,COc1ccc(CN2CC3CC(C2)c2cccc(=O)n2C3)cc1OC (stereo not drawn),-5.62 ± 3.4
5,CN1C2CCC1CC(OC(=O)c1ccc(Cl)cc1)C2 (stereo not drawn),-2.24 ± 2.5
6,COc1cc([C@@H]2c3cc4c(cc3[C@H](O)[C@H]3COC(=O)[C@H]23)OCO4)cc(OC)c1OC,-50.7 ± 3
7,CC(C)(C)NCC(O)c1cc(Cl)c(N)c(Cl)c1 (stereo not drawn),-3.51 ± 17
8,O=C1C=Cc2ccccc2C1=O,4.88 ± 5.5
9,CC[C@H]1CN2CCc3cc(OC)c(OC)cc3[C@@H]2C[C@@H]1C[C@H]1NCCc2cc(OC)c(OC)cc21,-93.93 ± 0.21
10,C[C@@H]1O[C@@H](O[C@H]2C[C@@H](O)[C@]3(CO)[C@H]4[C@H](O)C[C@]5(C)[C@@H](C6COC(=O)C6)CC[C@]5(O)[C@@H]4CC[C@]3(O)C2)[C@H](O)[C@H](O)[C@H]1O (stereo partly drawn),2.54 ± 3.8
11,c1ccc2c(c1)[nH]c1cnccc12,-5 ± 7.4
12,CCN(CC)C(=O)N[C@H]1C[C@@H]2c3cccc4[nH]cc(c34)C[C@H]2N(C)C1,-15 ± 8.3
13,CC12CC[C@H]3[C@@H](CCC4(O)C[C@H](O)CCC34C=NNC(=O)Cc3ccccc3)C1(O)CCC2C1=CC(=O)OC1 (stereo partly drawn),-1.26 ± 0.48
14,CN(C)[C@@H]1C(=O)C(C(N)=O)C(=O)[C@@]2(O)C(=O)C3C(=O)c4c(O)cccc4[C@@](C)(O)[C@H]3[C@H](O)[C@@H]12 (stereo partly drawn),0.102 ± 0.97
15,CCCC[N+]1(C)[C@@H]2CC(OC(=O)[C@H](CO)c3ccccc3)C[C@H]1[C@@H]1O[C@@H]12 (stereo partly drawn),-0.479 ± 2.2
16,CCCC(=O)OCC[N+](C)(C)C,-5.48 ± 4.7
17,CN[C@H](C)[C@H](O)c1ccccc1,-2.12 ± 1.3
18,Cc1ccc2c(c1)C1CN(C)CCC1N2C(=O)Nc1cccc(Cl)c1 (stereo not drawn),-6.16 ± 2.1
19,COc1ccc(OCC(=O)N2c3ccc(C)cc3C3CN(C)CCC32)cc1 (stereo not drawn),0.261 ± 0.6
20,C[C@H]1OC[C@@H](C[N+](C)(C)C)O1,-0.99 ± 1.9
21,C[C@@H]1O[C@@H](O[C@H]2C[C@@H](O)[C@]3(CO)[C@H]4[C@H](O)C[C@]5(C)[C@@H](C6=CC(=O)OC6)CC[C@]5(O)[C@@H]4CC[C@]3(O)C2)[C@H](O)[C@H](O)[C@H]1O,-78.94 ± 0.33
22,COc1ccc(CCN2CCC(Nc3nc4ccccc4n3Cc3ccc(F)cc3)CC2)cc1,-4.18 ± 3.9
23,c1ccc2c3c([nH]c2c1)CNCC3,-0.0865 ± 4.1
24,C[C@]12CCC(=O)C=C1CCC1C2CC[C@@]2(C)C1CC[C@@]2(O)CC#N (stereo partly drawn),-0.607 ± 3.7
25,CC(C)C[C@H]1C(=O)N2CCC[C@H]2[C@]2(O)O[C@](NC(=O)[C@@H]3C=C4c5cccc6[nH]c(Br)c(c56)CC4N(C)C3)(C(C)C)C(=O)N12 (stereo partly drawn),3.22 ± 1.5
26,O=C1CSC2N1CCNC21CCCCC1 (stereo not drawn),-1.57 ± 5.5
27,O=C1C(=O)c2ccccc2-c2ccccc21,-94.61 ± 0.41
28,CC12CN3CC(C)(CN(C1)C3c1cccs1)C2O (stereo not drawn),-2.02 ± 2.9
